Bioassay records (PubChem)
Shown are actives, neighbours in structure and some others; about 10% of the full set was active somewhere.
G9a block: qHTS Assay for Inhibitors of Histone Lysine Methyltransferase G9a; 8.8% of 350,000 active; Histone-lysine N-methyltransferase EHMT2 (Homo sapiens), Q96KQ7; G9a H3K9 monomethylation, AlphaScreen, 2 h; Potency, µM (top dose mostly 102 µM), usual class: inhibitors; further: nearly all actives have a fitted effect of over 75% in size
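Compounds were preincubated with 20 nM G9a for 15 min, after which biotinylated H3K9 peptide (500 nM) and SAM (20 uM) started a 2 h room-temperature reaction. Monomethylated product was quantified by antibody-based AlphaScreen chemiluminescence.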
GLS inh: qHTS for Inhibitors of Glutaminase (GLS). GLS enzymatic activity, qHTS titration. Potency, µM (top dose mostly 45.5 µM), usual class: inhibitors. 0.21% of 410,000 active. AID 624170, 2012
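Human kidney-isoform GLS in 45 mM KH2PO4 pH 8.2, 0.02% Tween-20, with compound, started with 1mM L-Glutamine (added stock). Glutamate oxidase/HRP/Amplex red coupled fluorescence read at start and after 30 min at RT.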
JMJD2A Tudor inh: qHTS Assay for Inhibitors of JMJD2A-Tudor Domain | Lysine-specific demethylase 4A (Homo sapiens), O75164 | AlphaScreen JMJD2A-Tudor / H3K4me3 peptide binding | Potency, µM (top dose mostly 114 µM), usual class: inhibitors | 4.4% of 390,000 active | AID 504339, 2011; further: nearly all actives have a fitted effect of over 50% in size
Target sequence (O75164 whole entry, looked up, the tested form may be a part): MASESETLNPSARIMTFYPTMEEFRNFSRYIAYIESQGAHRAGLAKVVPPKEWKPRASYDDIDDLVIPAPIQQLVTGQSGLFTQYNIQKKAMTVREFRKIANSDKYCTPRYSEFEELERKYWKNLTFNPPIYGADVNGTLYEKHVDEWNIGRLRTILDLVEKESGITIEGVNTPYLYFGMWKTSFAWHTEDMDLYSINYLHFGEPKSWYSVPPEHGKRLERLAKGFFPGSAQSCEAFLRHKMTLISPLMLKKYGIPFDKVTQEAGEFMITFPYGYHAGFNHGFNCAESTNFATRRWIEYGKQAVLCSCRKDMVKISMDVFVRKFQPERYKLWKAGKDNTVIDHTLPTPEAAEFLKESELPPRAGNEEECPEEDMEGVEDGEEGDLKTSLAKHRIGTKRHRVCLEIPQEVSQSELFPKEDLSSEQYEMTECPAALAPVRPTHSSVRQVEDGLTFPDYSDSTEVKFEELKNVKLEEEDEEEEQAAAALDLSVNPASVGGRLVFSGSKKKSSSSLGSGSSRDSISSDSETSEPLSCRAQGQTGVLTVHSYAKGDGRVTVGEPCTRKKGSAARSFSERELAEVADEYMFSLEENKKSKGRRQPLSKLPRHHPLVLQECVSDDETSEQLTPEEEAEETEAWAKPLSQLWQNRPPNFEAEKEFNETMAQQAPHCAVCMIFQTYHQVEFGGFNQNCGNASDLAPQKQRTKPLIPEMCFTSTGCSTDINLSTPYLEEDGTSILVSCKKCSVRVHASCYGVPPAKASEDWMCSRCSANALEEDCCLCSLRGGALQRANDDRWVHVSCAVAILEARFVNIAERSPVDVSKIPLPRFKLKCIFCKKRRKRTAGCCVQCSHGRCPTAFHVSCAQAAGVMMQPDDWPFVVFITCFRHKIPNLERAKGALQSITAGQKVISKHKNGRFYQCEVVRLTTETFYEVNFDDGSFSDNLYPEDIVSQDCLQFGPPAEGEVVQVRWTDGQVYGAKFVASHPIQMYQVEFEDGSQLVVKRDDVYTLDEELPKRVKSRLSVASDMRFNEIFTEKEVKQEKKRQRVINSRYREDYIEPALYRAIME
BAZ2B block: qHTS Assay for Inhibitors of BAZ2B. Potency, µM (titrated, usually from 114 µM), most hits filed as inhibitors. AlphaScreen BAZ2B-H3K14Ac peptide displacement. AID 504333, 2011. 4.4% of 360,000 active; further: nearly all actives have a fitted effect of over 60% in size
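AlphaScreen luminescence quantifies BAZ2B engagement of H3K14Ac peptide; the protein and biotinylated peptide are both at 50 nM final, buffer PBS pH 7.4 with 0.01% Tween-20, all steps at room temperature.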
HP1b chromo inh: HTS for Inhibitors of HP1-beta Chromodomain Interactions with Methylated Histone Tails; AlphaScreen HP1-beta / biotin-H3K9me3 peptide binding; Potency, µM (titrated, usually from 114 µM), usual class: inhibitors; 0.56% of 390,000 active; further: nearly all actives have a fitted effect of over 70% in size
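HP1-beta protein (50 nM final) preincubated 30 min at room temperature with biotinylated H3(1-18)K9me3 peptide (50 nM) in PBS pH 7.4, 0.01% Tween-20, then compound added for 30 min. AlphaScreen streptavidin donor/nickel chelate acceptor beads (10 ug/mL final), 30 min dark, luminescence read.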
A number is an active result; i = inactive; ? = inconclusive; nt = no result given; ! = not active in a repeat; [ ] = remark or other dose. The call rests on the fitted dose curve; in most records, active means well fitted curve in the direction sought with a large enough effect; inconclusive means small, poorly fitted or top-dose-only effect, or another doubt; inactive means no such curve, though single readings can be large; an effect the other way counts as inactive or inconclusive.

SMILES | G9a block | GLS inh | JMJD2A Tudor inh | BAZ2B block | HP1b chromo inh
Nc1ccccc1NC(=O)CCn1c(=S)[nH]c2ccccc2c1=O | 45µM | i | i | i | i
Cc1ccc(NC(=O)CSc2nnc(-c3ccccn3)n2N)c(Br)c1 | i | i | ? | 13µM | i
Cc1ccc2nc(-c3ccccn3)c(Nc3ccc(F)cc3)n2c1 | i | i | ? | 5.6µM | i
Oc1cc2c(cc1CN1CCc3ccccc3C1)OCO2 | 20µM | i | ? | i | i
N=c1c2c(ncn1CCN1CCOCC1)Oc1ccc3ccccc3c1C2c1ccccc1 (centres undefined) | ? | nt | i | i | i
CC(=O)Nc1cccc(-c2ccnc3c2CC(C)(C(=O)NCC2CC2)O3)c1 (centres undefined) | nt | i | nt | nt | nt
COc1ccc(/C=N\N2CCN(Cc3ccccc3Cl)CC2)cc1 | 13µM | i | ? | ? | i
COc1ccc(NC(=O)CN2C(=O)CCn3nc(-c4cccn4C)cc32)cc1 | i | i | ? | ? | i
O=C(C[n+]1cc(Br)cc2ccccc21)c1ccc(Br)cc1 | 28µM | i | ? | i | i
Cc1nn(-c2ccccc2)c2nc(-c3ccco3)cc(C(=O)O)c12 | 20µM | 7.1µM | ? | ? | i
COc1cccc(-n2c(SCC(=O)O)nnc2-c2cccnc2)c1 | 56µM | i | i | i | i
Cc1ccc(CNC(=O)C2c3ccccc3C(=O)N3CCc4ccccc4C23)o1 (centres undefined) | 31.6µM | i | i | ? | i
CCOC(=O)C1=C(C)N(c2ccc(OC)cc2)C(=O)/C1=C\c1ccc(O)c(OCC)c1 | ? | i | 14µM | 50µM | ?
S=c1nc(-c2ccccc2)n(Cc2ccco2)c2c1CCCC2 | ? | nt | nt | i | nt
CCOC(=O)c1cnc(-n2nc(C)cc2C)[nH]c1=O | i | i | i[11.4 µM] | 39.8µM | i
Cc1cc(C(=O)NCC2COc3ccccc3O2)c2ccccc2n1 (centres undefined) | 45µM | i | i | i | i
Cc1ccc2cccc(OC(=O)c3ccc4c(c3)OCCO4)c2n1 | 8.91µM | i | ? | nt | i
CC(=O)Nc1ccc(S(=O)(=O)N2CCN(S(=O)(=O)c3c(F)cccc3F)CC2)cc1 | nt | nt | i | nt | nt
COc1ccc(NC(=O)CCc2c(C)nn(-c3ccc(N4CCCC4)nn3)c2C)cc1Cl | i | i | ? | i | i
O=C(Nc1ccc(Br)cc1)c1cc(S(=O)(=O)N2CCc3ccccc32)ccc1F | i | i | i | i | i
O=C(NCCN1CCCC1)c1ccc(Cn2c(=S)[nH]c3ccc(Br)cc3c2=O)cc1 | 50.1µM | i | i | i | i
CCOCCCn1c(=S)[nH]c2cc(C(=O)N3CCC(C(N)=O)CC3)ccc2c1=O | 35µM | i | 8.9µM | ? | i
CCOC(=O)c1cnc(-c2ccccc2O)nc1Cl | 44.7µM | ? | 17.8µM | ? | i
Cc1ccc(NC(=O)C(Cc2ccccc2)N2Cc3ccccc3C2=O)cc1Cl (centres undefined) | i | i | i | i | i
COc1cc(NC(=S)N2CCC(C(N)=O)CC2)c(OC)cc1Cl | 45µM | i | i | i | i
SMILES | G9a block | GLS inh | JMJD2A Tudor inh | BAZ2B block | HP1b chromo inh
Cc1ccccc1-c1cnc(C(O)c2c(C)ccc3ccccc23)[nH]1 (centres undefined) | nt | i | nt | nt | nt
CCOC(=O)C1(C)CCCN(C(=O)c2cccnc2)C1 (centres undefined) | nt | i | nt | nt | nt
CCc1ccc(C(=O)COC(=O)c2cccnc2Cl)cc1 | i | i | i | i | i
COc1ccc(NC(=O)c2ccc3nc[nH]c3c2)c(OC)c1 | i | i | i | ? | i
Nc1c(/C=C2/C=CC(=O)C(O)=C2)c(=O)nc2sc(CC(=O)N3CCOCC3)nn12 | nt | i | 20µM | nt | ?
Cc1ccc2[nH]c3c(=O)n(N)c(C)nc3c2c1 | i | i | i | i | i
COc1cccc(CNS(=O)(=O)c2ccc(N3CCCCS3(=O)=O)cc2)c1 | i[12.7 µM] | i | i | i | i
O=C(CSc1ccc2c(c1)OCCO2)NCc1ccco1 | 50.1µM | i | i | ? | i
Cc1ccc(C(=O)NC2(O)C(=O)c3ccccc3C2=O)cc1C | 50µM | i | i | i | i
O=C(Nc1ccc(Nc2ccccc2)cc1)c1ccc(Cl)c([N+](=O)[O-])c1 | nt | i | 50µM | 40µM | ?
CCOc1ccc(Cc2nnc(SCC(=O)c3ccc(OC)cc3)o2)cc1 | ? | i | i | i | i
CN1CCC(Oc2ccccc2Sc2ccccc2)CC1 | ? | i | 0.708µM | i | ?
OC(CNCC1COc2ccccc2O1)COCc1cccs1 (centres undefined) | 8.9µM | i | 1.6µM | 89µM | i
S=c1nc(C2CC2)n(-c2ccccc2)[nH]1 | ? | i | 2.5µM | i | i
O=[N+]([O-])c1cccc(CN2CCN(c3ncccn3)CC2)c1 | 11µM | i | 2.2µM | ? | ?
NC(=O)CSc1nnc(-c2ccccn2)n1Cc1ccco1 | i | i | i | i | i
O=C(Nc1ccc2c(c1)nc1n2CCN(C2CCCCC2)C1)c1ccco1 | i | i | i[11.4 µM] | i | i
CCN(CC)S(=O)(=O)c1cc([N+](=O)[O-])ccc1NNC(=O)Nc1ccc(F)cc1 | ? | nt | ? | i | i
O=C(O)c1cccc(Cn2c(Cl)c(/C=N/Nc3ccccc3)sc2=O)c1 | 13µM | ? | ? | 25µM | i
CCC(C)c1ccccc1O (centres undefined) | i[0.501 µM] | i | i | i | i
COC(=O)C1CCN(C(c2ccc(OC)c(OC)c2)c2sc3nc(C)nn3c2O)CC1 (centres undefined) | ? | i | i | i | i
CC(=O)Nc1c([N+](=O)[O-])cc2[nH]c(=O)[nH]c2c1[N+](=O)[O-] | 32µM | i | i[11.4 µM] | i | i
COc1ccc(-c2ocnc2C(=O)N2CCN(Cc3cccnc3)CC2)cc1 | i | i | i | i | i
O=C1Cc2cc(S(=O)(=O)N3CCN(c4ccc([N+](=O)[O-])cc4)CC3)ccc2N1 | nt | nt | i | nt | nt
COc1ccccc1CNC(=O)c1oc2ccc(S(=O)(=O)N3CCOCC3)cc2c1C | i | i | i | i | i
